Substitutions are numbered along the chain they refer to. The full ranking holds about 24,000 sequences; the median of “enrichment r” is about 0.99, and the highest 2% start at about 3.7. For the sample, the highest values were picked, then their nearest neighbours and some sequences at random.
T1: UNK ZnF1-3 (human, UniProt Q9C0B0 31-174)
T1 sequence: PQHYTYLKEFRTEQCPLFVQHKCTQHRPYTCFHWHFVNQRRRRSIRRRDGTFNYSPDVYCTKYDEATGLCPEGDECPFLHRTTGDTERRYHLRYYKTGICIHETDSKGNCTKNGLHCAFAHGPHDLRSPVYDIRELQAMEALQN

B1: 90247206_90247326_4093_3pUTR_ENSMUSG00000012422_ENSMUST00000161568|mouse|control|control (ssRNA)
RNA: GGGAGUUCUACAGUCCGACGAUCUUCUCAGAAGUUAGUCAGGACCCCCUGUAACAAGGGCGAUUGCUAGCACCGUUUGAGAACAUUUAUUAUUACUAGAAGGUAACAAAGGAAGAGAAGAGCAGCCCUAAGAAUUUUCCAUUCCAACAGAGGAUUGAGCAUCA
B2: chr16:14738297:14738298:+_ENSG00000103429_ENST00000261658|hu_mus|FALSE|FALSE (ssRNA)
RNA: GGGAGUUCUACAGUCCGACGAUCGUUCAAGGUGGUGGGGUUAACCAGGGUGUCGUAGCAGCAGUGGCAGGAGAACUCGCUCACAGAAAUCUGAGGGCCGCUGCUUCUGACAGGAUGCUCUUCCUCCUGCUCUCUCAUGCUCAGCAACAGAGGAUUGAGCAUCA
B3: chr6:41757443:41757444:+_ENSG00000214736_ENST00000398881|hu_mus|hu_hu_hu_mus_False|98_98 (ssRNA)
RNA: GGGAGUUCUACAGUCCGACGAUCGAACCGUGCAGAGACCAGAGAAUAGCCGACACUGGGGGAUGGGGGGGCAGUGGGGGGGGGUUCAGGCAAGGAGAGGGAGUCAACUUCAGCUGCCACUCAGGUAGGAUCUUGUGGUCACAGCAACAGAGGAUUGAGCAUCA
B4: chr6:41757443:41757444:+_ENSG00000214736_ENST00000398881|hu_mus|hu_hu_hu_mus_False|48_98 (ssRNA)
RNA: B3 RNA with C90G, A95G
B5: chr6:41757443:41757444:+_ENSG00000214736_ENST00000398881|hu_mus|hu_hu_hu_mus_False|78_98 (ssRNA)
RNA: B3 RNA with G58U, G61A, A62C, G64C, G65A, G66A
B6: chr6:41757443:41757444:+_ENSG00000214736_ENST00000398881|hu_mus|hu_hu_hu_mus_False|98_108 (ssRNA)
RNA: B3 RNA with C28U, G31C, C32U, A33G, G34C, A35U
B7: 75758389_75758509_1054_3pUTR_ENSMUSG00000032932_ENSMUST00000046283|mouse|control|control (ssRNA)
RNA: GGGAGUUCUACAGUCCGACGAUCUCAGAAAGGCCAGGUCUAAACACUCUAUUCACAUGGUGACCAUCUCCUGGGGUGAGCUGGUCUUUUGGCAGUUCAGAGUCACCAUUCUGAGGUUCCUUGCUGUCCUUCCCCUCCACAGUGCAACAGAGGAUUGAGCAUCA
B8: chrX:98862621:98862622:+_ENSMUSG00000034160_ENSMUST00000044475|mus_hu|mus_mus_mus_hu_False|18_68 (ssRNA)
RNA: GGGAGUUCUACAGUCCGACGAUCCUGCAUCUCCUUUAGAGUGUUUCCCAUAUUAGAGUAGGCAUCAGCAAAUGUAGGACUGAUUCGAAUAGCCUCCUUAUAAUGCAUCAGAGCUUCCUGCAGCUUGCCCUGCUGCUGCAGUACCAACAGAGGAUUGAGCAUCA
B9: chr4:43703020:43703021:+_ENSMUSG00000078716_ENSMUST00000107866|mus_mus|FALSE|FALSE (ssRNA)
RNA: GGGAGUUCUACAGUCCGACGAUCCACACUGCCAGCAAUGAGCAUGUGCCAAAUGCUGUGAAUGUAGAAGUAGUUGUCCCGAGUCUCCACGAAAGCAUACAGUAGAACGGCACUGCCAGCAAUCAGGCUGCCGGGACACAGGUACAACAGAGGAUUGAGCAUCA
B10: chr2:130910683:130910684:-_ENSG00000136699_ENST00000351288|hu_hu|motif|central (ssRNA)
RNA: GGGAGUUCUACAGUCCGACGAUCGGAACACAGAGCCGCCAUCUGUCCUGCAAAUCUGUGGUUGAUGGCAGACGACAGCCGGAAGAGUGUGCGGACCAAGCUGGCGAUCUCAUAGCUCCGGAUGGGCUGCAGCUCCGGGUCCCCCAACAGAGGAUUGAGCAUCA
B11: chr17:56552419:56552420:-_ENSMUSG00000013236_ENSMUST00000086828|mus_mus|mus_mus_mus_hu_False|18_18 (ssRNA)
RNA: GGGAGUUCUACAGUCCGACGAUCAAAAAAUACACUAUUUAAAAAAAAUGAAAUGUCACGGGAUACAGUUACACUGAGAGUUUUAAAAGAAAGCUGGAUUCUGGUCCCAGCCCAGUGGCAGGCAGGGGCAGAGCGGGGAGGAGCCAACAGAGGAUUGAGCAUCA
B12: chr5:145543945:145543946:-_ENSG00000133706_ENST00000545646|hu_hu|hu_hu_hu_mus_True|38_98 (ssRNA)
RNA: GGGAGUUCUACAGUCCGACGAUCCUGAACGGCCAGUGGCGGGAAAUAAUCAAGCCAGUGCUCUGCUUCAGAAAACUUCACUAUGUCGUCAUCAGAGAGGCCAAGGGAUUUCAUAAUGUCCCACUGGUACUUAGAAGAUCCUGCCAACAGAGGAUUGAGCAUCA
B13: chr17:56552419:56552420:-_ENSMUSG00000013236_ENSMUST00000086828|mus_mus|mus_mus_mus_hu_False|18_98 (ssRNA)
RNA: B11 RNA with U38A, U39A
B14: chr17:56552419:56552420:-_ENSMUSG00000013236_ENSMUST00000086828|mus_mus|mus_mus_mus_hu_False|18_48 (ssRNA)
RNA: B11 RNA with G88A, G92A, C93U, U94A, G95A
B15: chr17:56552419:56552420:-_ENSMUSG00000013236_ENSMUST00000086828|mus_mus|mus_mus_mus_hu_False|8_18 (ssRNA)
RNA: B11 RNA with C128A, A129G, G130U, A131G, G132C, C133G, G135A, G136A
B16: chr17:56552419:56552420:-_ENSMUSG00000013236_ENSMUST00000086828|mus_mus|mus_mus_mus_hu_False|1_18 (ssRNA)
RNA: B11 RNA with A138C, G139A, C143G
B17: chr17:56552419:56552420:-_ENSMUSG00000013236_ENSMUST00000086828|mus_mus|mus_mus_mus_hu_False|18_58 (ssRNA)
RNA: B11 RNA with G77C, G79C, U81A
B18: 57396971_57397091_122_5pUTR_ENSMUSG00000021938_ENSMUST00000022507|mouse|control|control (ssRNA)
RNA: GGGAGUUCUACAGUCCGACGAUCGCUUCAGGUUUCCUCUUAACAUCAUCUUAGCAAGUUCGCUUGGGAUGCUGGAUGAGGCCUAGACGUCAAGGUACACACGUCUCCACAUGUAUCUAUGGAAACGAAGCAAGGAAAGCCAGGCAACAGAGGAUUGAGCAUCA
B19: 79664557_79664677_4134_CDS_ENSG00000146247_ENST00000275034|human|control|control (ssRNA)
RNA: GGGAGUUCUACAGUCCGACGAUCACGGAAAGGCUCUGAAUCUUCACAUUGAAAUAUGAGAUUUAACAAUUCUUCACACUGUUUCUUCCAUGCUUGAAUAUCGUAAGACUGGGCUCUAUUACGUAAUCUUCUUCUAGGCUGAUGCAACAGAGGAUUGAGCAUCA
B20: chr2:113333244:113333245:+_ENSG00000125630_ENST00000417433|hu_hu|FALSE|FALSE (ssRNA)
RNA: GGGAGUUCUACAGUCCGACGAUCAACAUCAAGUUAAACAACAUCCAGUUUCACUUUGAUGUUCAUAGCUGCCAGUUCAGCUACAAAAUACCGAAAAACAUAAGGCACAGAAACAGUAUCGAUAGUGUCACUGCGACUACACAGCAACAGAGGAUUGAGCAUCA
B21: chr5:128440902:128440903:+_ENSG00000066583_ENST00000173527|hu_mus|hu_hu_hu_mus_True|88_98 (ssRNA)
RNA: GGGAGUUCUACAGUCCGACGAUCUUGAACGGUGCUGCCAAGACCUUUAGGGUAUUGUUCCGUUAUGAUAACUGGAAUCCCUAAGAUCCGAGCUCCUUGCAACAGUCUCUGUCCCACACUAAUGAUGUCCCCAAAGUAUUUGAUCAACAGAGGAUUGAGCAUCA
B22: chr2:9725471:9725472:-_ENSG00000134308_ENST00000238081|hu_hu|FALSE|FALSE (ssRNA)
RNA: GGGAGUUCUACAGUCCGACGAUCUGCCGCAUCACAUUCUUCUCCUGCACUGUCUGAUGUCCAAAGUGUUAGGUUGUCUCUAAGCAACUGCAUGAUGAGGGUGCUGUCUUUGUAUGAGUCUUCAUUCAGUGUAUCAAGUUCAGCCAACAGAGGAUUGAGCAUCA

Biological target: T1, UNK ZnF1-3
Assay: nsRBNS (natural sequence RNA bind-n-seq); RBNS binding buffer (assumed for nsRBNS): 25 mM Tris pH 7.5, 150 mM KCl, 3 mM MgCl2, 0.01% Triton X-100, 500 ug/ml BSA, 20 U/ml SUPERase-In, 4 C; UNK is unkempt and MSI1 is Musashi-1; names of the RNAs are library labels; protein concentration not given here; high values mean tight binding

| Binder | binding signal |
| --- | --- |
| B1 | 0.591 enrichment R |
| B2 | 0.931 enrichment R |
| B3 | 3.31 enrichment R |
| B4 | 5.8 enrichment R |
| B5 | 1.9 enrichment R |
| B6 | 4.46 enrichment R |
| B7 | 0.633 enrichment R |
| B8 | 1.07 enrichment R |
| B9 | 0.899 enrichment R |
| B10 | 0.907 enrichment R |
| B11 | 3.38 enrichment R |
| B12 | 1.21 enrichment R |
| B13 | 6.3 enrichment R |
| B14 | 7.31 enrichment R |
| B15 | 3.69 enrichment R |
| B16 | 3.35 enrichment R |
| B17 | 5.2 enrichment R |
| B18 | 0.72 enrichment R |
| B19 | 1.11 enrichment R |
| B20 | 0.877 enrichment R |
| B21 | 0.627 enrichment R |
| B22 | 0.929 enrichment R |
